Data published in ChEMBL document CHEMBL1961873, “Compounds: GSK PKIS; Assays: Nanosyn kinase panel” (2012).

Test system: Proto-oncogene tyrosine-protein kinase receptor Ret (Homo sapiens), P07949 [Y791F]
Settings: at 0.1 µM

Chain of Proto-oncogene tyrosine-protein kinase receptor Ret (Homo sapiens), P07949 [Y791F] (P07949 whole entry Y791F): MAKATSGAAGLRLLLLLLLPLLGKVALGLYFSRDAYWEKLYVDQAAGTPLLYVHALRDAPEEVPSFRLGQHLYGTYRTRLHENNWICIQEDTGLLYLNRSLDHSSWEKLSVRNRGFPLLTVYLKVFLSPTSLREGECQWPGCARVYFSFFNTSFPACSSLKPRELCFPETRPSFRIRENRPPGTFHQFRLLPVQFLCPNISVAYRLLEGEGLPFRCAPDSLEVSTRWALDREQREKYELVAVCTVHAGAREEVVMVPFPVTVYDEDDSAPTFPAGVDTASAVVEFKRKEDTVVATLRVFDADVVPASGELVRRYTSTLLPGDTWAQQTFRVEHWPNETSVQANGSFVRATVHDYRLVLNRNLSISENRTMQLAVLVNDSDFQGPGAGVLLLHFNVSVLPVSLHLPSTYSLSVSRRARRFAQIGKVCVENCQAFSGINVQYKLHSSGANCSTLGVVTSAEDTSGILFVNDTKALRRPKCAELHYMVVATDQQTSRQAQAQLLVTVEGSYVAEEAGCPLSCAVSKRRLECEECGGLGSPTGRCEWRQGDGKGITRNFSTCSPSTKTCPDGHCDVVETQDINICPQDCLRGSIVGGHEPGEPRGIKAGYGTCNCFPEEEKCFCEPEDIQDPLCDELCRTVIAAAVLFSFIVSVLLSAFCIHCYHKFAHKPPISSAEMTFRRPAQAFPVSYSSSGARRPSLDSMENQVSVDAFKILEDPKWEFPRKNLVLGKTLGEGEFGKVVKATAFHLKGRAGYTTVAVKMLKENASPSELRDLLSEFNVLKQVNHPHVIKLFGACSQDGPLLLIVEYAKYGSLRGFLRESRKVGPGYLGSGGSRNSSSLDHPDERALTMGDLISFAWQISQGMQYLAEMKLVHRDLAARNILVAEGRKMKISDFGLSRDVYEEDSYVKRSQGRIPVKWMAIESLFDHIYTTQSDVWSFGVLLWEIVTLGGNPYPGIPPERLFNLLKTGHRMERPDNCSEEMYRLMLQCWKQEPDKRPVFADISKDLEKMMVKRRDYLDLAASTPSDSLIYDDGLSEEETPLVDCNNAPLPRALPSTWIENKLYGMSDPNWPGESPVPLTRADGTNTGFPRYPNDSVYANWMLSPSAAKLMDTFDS

| Structure (SMILES) | inhibition |
| --- | --- |
| [O-][S+]1CCN(Cc2ccc(-c3ccc4ncnc(Nc5ccc(OCc6ccccc6)c(Cl)c5)c4c3)o2)CC1 | 4.06% |
| C[C@@H](Oc1cc(-n2cnc3ccc(OC[C@@H](O)CO)cc32)sc1C(N)=O)c1ccccc1Cl | -0.83% |
| OCc1ccc(-c2nc(-c3ccccn3)c(-c3ccc4c(c3)OCO4)[nH]2)cc1 | 12.3% |
| NS(=O)(=O)c1ccc(Nc2cc(-c3cccc(O)c3)n[nH]2)cc1 | 13.4% |
| Nc1ccc(C#Cc2cncnc2Nc2ccc(OCc3cccc(F)c3)c(Cl)c2)cc1 | 2.75% |
| Cc1ccc(Nc2ccnc(Nc3cccc(C(N)=O)c3)n2)cc1O | 74.6% |
| CCCN1CCCC(c2ccc(Nc3nc(Nc4cc(F)ccc4C(N)=O)c4cc[nH]c4n3)c(OC)c2)C1 (stereo unspecified) | 8.67% |
| N#Cc1cccc(Nc2nccc(-c3cnn4ncccc34)n2)c1 | 7.91% |
| COc1cc(Nc2nccc(-c3cnn4ncccc34)n2)cc(OC)c1 | 4.62% |
| CS(=O)(=O)CCNCc1nc(-c2ccc3ncnc(Nc4ccc(OCc5cccc(C(F)(F)F)c5)cc4)c3c2)cs1 | 7.97% |
| Cc1ccc(O)cc1Nc1ccnc2ccc(S(C)(=O)=O)cc12 | 81.3% |
| Cc1nc(-c2ccccc2)n2nc(NCCCN3CCOCC3)ncc12 | 4.35% |
| COc1cccc(-n2ncc3c(N/N=C/c4ccc(S(C)(=O)=O)cc4)ncnc32)c1 | 14.1% |
| NC(=O)c1sc(-n2cnc3ccccc32)cc1OCc1ccccc1Br | 5.9% |
| CS(=O)(=O)Nc1cccc(-c2ccc3c(NC(=O)C4CC4)n[nH]c3c2)c1 | 1.94% |
| COc1cccc(-n2ncc3c(N/N=C/c4ccc(C)cc4)ncnc32)c1 | 4.38% |
| NS(=O)(=O)c1cccc(Nc2cc(-c3ccc(F)cc3)n[nH]2)c1 | 3.26% |

| Structure (SMILES) | inhibition |
| --- | --- |
| COC(=O)c1ccc2c(c1)C(=Cc1cc(Br)c(O)c(Br)c1)C(=O)N2 | 12.2% |
| CCS(=O)(=O)c1ccc(OC)c(Nc2nccc(N(C)c3ccc4c(C)n[nH]c4c3)n2)c1 | 58.1% |
| O=S(=O)(CCOCc1ccc(-c2ccc3ncnc(Nc4ccc(OCc5cccc(F)c5)c(Cl)c4)c3c2)o1)c1ccccc1 | 7.95% |
| Cc1cc(-c2ccccn2)cc(C)c1/C=C/c1cncc(-c2nn[nH]n2)c1 | 5.19% |
| CN(C)C(=O)O[C@@H]1CN[C@@H](C#Cc2cc3ncnc(Nc4ccc(OCc5cccc(F)c5)c(Cl)c4)c3s2)C1 | 3.85% |
| Oc1cccc(-c2nc(-c3ccccc3)[nH]c2-c2ccncc2)c1 | 30% |
| CN1CCN(C(=O)c2ccc(NC(=O)Nc3ccc(N(C)c4ccnc(Nc5ccc(CS(C)(=O)=O)cc5)n4)cc3)cc2)CC1 | 60.7% |
| COc1cc(/C=N/Nc2ncnc3c2cnn3C(C)C)ccc1O | 54% |
| FC(F)(F)c1ccc(-c2nn3ncccc3c2-c2ccnc(Nc3ccc4c(c3)OCCO4)n2)cc1 | 8.67% |
| Nc1nccc(-c2c(-c3ccc(F)cc3)ncn2CCCN2CCOCC2)n1 | 2.28% |
| Cc1ccc(C(=O)NC2CC2)cc1-c1ccc2[nH]ncc2c1 | -3.09% |
| COc1cc2ncn(-c3cc(OCc4ccccc4S(C)(=O)=O)c(C#N)s3)c2cc1OC | 23.2% |
| COc1ccc2ncnc(Nc3ccc(OCc4ccccc4)cc3)c2c1 | 4.16% |
| COC(=O)Nc1nc2cc(Oc3ccc(NC(=O)Nc4cccc(Br)c4)cc3)ccc2[nH]1 | 66.4% |
| Cc1ccc2c(-c3ccnc(Nc4cccc(C(F)(F)F)c4)n3)c(-c3ccccc3)nn2n1 | 6.2% |
| COc1cc2ncnc(Nc3ccc(C)c(O)c3)c2cc1OC | 76.8% |

Test system: Proto-oncogene tyrosine-protein kinase receptor Ret (Homo sapiens), P07949 [Y791F]
Settings: at 1 µM

| Structure (SMILES) | inhibition |
| --- | --- |
| [O-][S+]1CCN(Cc2ccc(-c3ccc4ncnc(Nc5ccc(OCc6ccccc6)c(Cl)c5)c4c3)o2)CC1 | 5.41% |
| C[C@@H](Oc1cc(-n2cnc3ccc(OC[C@@H](O)CO)cc32)sc1C(N)=O)c1ccccc1Cl | 10.8% |
| OCc1ccc(-c2nc(-c3ccccn3)c(-c3ccc4c(c3)OCO4)[nH]2)cc1 | 6.59% |
| NS(=O)(=O)c1ccc(Nc2cc(-c3cccc(O)c3)n[nH]2)cc1 | 26.2% |
| Nc1ccc(C#Cc2cncnc2Nc2ccc(OCc3cccc(F)c3)c(Cl)c2)cc1 | 4.06% |
| Cc1ccc(Nc2ccnc(Nc3cccc(C(N)=O)c3)n2)cc1O | 88.7% |
| CCCN1CCCC(c2ccc(Nc3nc(Nc4cc(F)ccc4C(N)=O)c4cc[nH]c4n3)c(OC)c2)C1 (stereo unspecified) | 23.6% |
| N#Cc1cccc(Nc2nccc(-c3cnn4ncccc34)n2)c1 | 37.3% |
| COc1cc(Nc2nccc(-c3cnn4ncccc34)n2)cc(OC)c1 | 33.6% |
| CS(=O)(=O)CCNCc1nc(-c2ccc3ncnc(Nc4ccc(OCc5cccc(C(F)(F)F)c5)cc4)c3c2)cs1 | 5.88% |
| Cc1ccc(O)cc1Nc1ccnc2ccc(S(C)(=O)=O)cc12 | 89.5% |
| Cc1nc(-c2ccccc2)n2nc(NCCCN3CCOCC3)ncc12 | 4.86% |
| COc1cccc(-n2ncc3c(N/N=C/c4ccc(S(C)(=O)=O)cc4)ncnc32)c1 | 26.7% |
| NC(=O)c1sc(-n2cnc3ccccc32)cc1OCc1ccccc1Br | 15.3% |
| CS(=O)(=O)Nc1cccc(-c2ccc3c(NC(=O)C4CC4)n[nH]c3c2)c1 | -0.36% |
| COc1cccc(-n2ncc3c(N/N=C/c4ccc(C)cc4)ncnc32)c1 | 13.9% |
| NS(=O)(=O)c1cccc(Nc2cc(-c3ccc(F)cc3)n[nH]2)c1 | 23.6% |

| Structure (SMILES) | inhibition |
| --- | --- |
| COC(=O)c1ccc2c(c1)C(=Cc1cc(Br)c(O)c(Br)c1)C(=O)N2 | 21.5% |
| CCS(=O)(=O)c1ccc(OC)c(Nc2nccc(N(C)c3ccc4c(C)n[nH]c4c3)n2)c1 | 80.2% |
| O=S(=O)(CCOCc1ccc(-c2ccc3ncnc(Nc4ccc(OCc5cccc(F)c5)c(Cl)c4)c3c2)o1)c1ccccc1 | 7.27% |
| Cc1cc(-c2ccccn2)cc(C)c1/C=C/c1cncc(-c2nn[nH]n2)c1 | 9.36% |
| CN(C)C(=O)O[C@@H]1CN[C@@H](C#Cc2cc3ncnc(Nc4ccc(OCc5cccc(F)c5)c(Cl)c4)c3s2)C1 | 0.86% |
| Oc1cccc(-c2nc(-c3ccccc3)[nH]c2-c2ccncc2)c1 | 71.2% |
| CN1CCN(C(=O)c2ccc(NC(=O)Nc3ccc(N(C)c4ccnc(Nc5ccc(CS(C)(=O)=O)cc5)n4)cc3)cc2)CC1 | 82.8% |
| COc1cc(/C=N/Nc2ncnc3c2cnn3C(C)C)ccc1O | 78.1% |
| FC(F)(F)c1ccc(-c2nn3ncccc3c2-c2ccnc(Nc3ccc4c(c3)OCCO4)n2)cc1 | 43.9% |
| Nc1nccc(-c2c(-c3ccc(F)cc3)ncn2CCCN2CCOCC2)n1 | 24.9% |
| Cc1ccc(C(=O)NC2CC2)cc1-c1ccc2[nH]ncc2c1 | -0.71% |
| COc1cc2ncn(-c3cc(OCc4ccccc4S(C)(=O)=O)c(C#N)s3)c2cc1OC | 59.1% |
| COc1ccc2ncnc(Nc3ccc(OCc4ccccc4)cc3)c2c1 | 11.5% |
| COC(=O)Nc1nc2cc(Oc3ccc(NC(=O)Nc4cccc(Br)c4)cc3)ccc2[nH]1 | 84.4% |
| Cc1ccc2c(-c3ccnc(Nc4cccc(C(F)(F)F)c4)n3)c(-c3ccccc3)nn2n1 | 37.9% |
| COc1cc2ncnc(Nc3ccc(C)c(O)c3)c2cc1OC | 90.1% |
